Source: PMC7862700, “An all-to-all approach to the identification of sequence-specific readers for epigenetic DNA modifications on cytosine”

Assays:
Experiment in all cases: DAPPL (digital affinity profiling via proximity ligation, sequencing); 10 mM Tris-HCl pH 7.5, 50 mM NaCl, 1 mM DTT, 4% glycerol, room temperature, 30 min; GST-TFs on glutathione beads, 16-mer random dsDNA library, 0.1% formaldehyde crosslink after washing; high values mean tight binding
FEV = target: T1, FEV (Homo sapiens, UniProt Q99581 1-238); conditions: protein: recombinant; tags: N-terminal GST; dsDNA, one strand shown
T1 sequence: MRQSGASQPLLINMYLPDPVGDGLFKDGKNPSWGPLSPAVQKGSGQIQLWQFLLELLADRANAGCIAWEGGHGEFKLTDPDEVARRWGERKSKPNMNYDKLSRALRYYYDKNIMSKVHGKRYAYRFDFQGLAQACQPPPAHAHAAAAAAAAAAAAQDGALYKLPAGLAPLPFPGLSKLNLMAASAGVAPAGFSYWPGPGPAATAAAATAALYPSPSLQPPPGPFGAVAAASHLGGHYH
Procedure, shortened: (§1)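 The binding signal reported is, for every hexamer, its read frequency for a factor over its read frequency for the tag-only sample. Reads came from pools of yeast-expressed, GST-fused human transcription factors on glutathione beads, barcoded with DNA and mixed with that sample, which were incubated with 200 nmole of a random double-stranded 16-mer DNA library in Tris/NaCl/DTT/glycerol buffer at room temperature for 30 min. After washing, the pools were crosslinked with 0.1% formaldehyde, proximity-ligated with BsaI/T4 ligase for 1 h at 37 °C, PCR-amplified and sequenced on an Illumina NextSeq500.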

ETV5 = ETV5 (Homo sapiens, UniProt P41161 1-510); conditions: protein: recombinant; tags: N-terminal GST; dsDNA, one strand shown
Procedure, shortened: as §1

HSF1 = HSF1 (Homo sapiens, UniProt Q00613 1-529); conditions: protein: recombinant; tags: N-terminal GST; chain copies: 3; dsDNA, one strand shown
Procedure, shortened: as §1

SPIC = target: T2, SPIC (Homo sapiens, UniProt Q8N5J4 1-248); conditions: protein: recombinant; tags: N-terminal GST; dsDNA, one strand shown
T2 sequence: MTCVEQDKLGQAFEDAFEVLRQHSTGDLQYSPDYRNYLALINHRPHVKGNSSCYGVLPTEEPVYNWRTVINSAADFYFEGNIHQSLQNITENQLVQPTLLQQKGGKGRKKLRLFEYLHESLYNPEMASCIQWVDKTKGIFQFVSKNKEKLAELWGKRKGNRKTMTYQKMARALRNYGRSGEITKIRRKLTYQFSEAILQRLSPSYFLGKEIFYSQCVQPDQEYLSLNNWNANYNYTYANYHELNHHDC
Procedure, shortened: as §1

ELF4 = ELF4 (Homo sapiens, UniProt Q99607 1-663); conditions: protein: recombinant; tags: N-terminal GST; dsDNA, one strand shown
Procedure, shortened: as §1

ELK4 = target: T3, ELK4 (Homo sapiens, UniProt P28324-2 1-405); conditions: protein: recombinant; tags: N-terminal GST; dsDNA, one strand shown
T3 sequence: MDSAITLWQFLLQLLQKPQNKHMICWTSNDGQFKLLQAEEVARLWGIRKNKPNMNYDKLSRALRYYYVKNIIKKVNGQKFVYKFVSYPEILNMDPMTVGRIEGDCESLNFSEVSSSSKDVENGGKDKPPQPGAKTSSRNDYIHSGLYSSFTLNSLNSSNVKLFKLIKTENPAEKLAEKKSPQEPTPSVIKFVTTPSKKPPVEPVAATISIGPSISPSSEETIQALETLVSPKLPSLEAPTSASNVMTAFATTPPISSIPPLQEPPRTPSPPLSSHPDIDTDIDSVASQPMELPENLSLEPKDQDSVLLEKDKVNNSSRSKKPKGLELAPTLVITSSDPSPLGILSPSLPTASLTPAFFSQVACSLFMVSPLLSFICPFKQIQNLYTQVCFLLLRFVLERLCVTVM
Procedure, shortened: as §1

ETV2 = target: T4, ETV2 (Homo sapiens, UniProt O00321 1-342); conditions: protein: recombinant; tags: N-terminal GST; dsDNA, one strand shown
T4 sequence: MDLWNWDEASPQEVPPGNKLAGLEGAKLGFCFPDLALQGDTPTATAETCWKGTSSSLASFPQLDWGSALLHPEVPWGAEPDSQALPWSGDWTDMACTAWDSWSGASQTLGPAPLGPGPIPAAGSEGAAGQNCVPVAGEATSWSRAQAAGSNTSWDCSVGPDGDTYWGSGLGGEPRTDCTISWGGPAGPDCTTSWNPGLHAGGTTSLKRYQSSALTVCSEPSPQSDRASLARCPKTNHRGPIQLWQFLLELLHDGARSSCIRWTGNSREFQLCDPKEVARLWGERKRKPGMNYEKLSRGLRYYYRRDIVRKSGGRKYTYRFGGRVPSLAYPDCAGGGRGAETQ
Procedure, shortened: as §1

ELF3 = target: T5, ELF3 (Homo sapiens, UniProt P78545 1-371); conditions: protein: recombinant; tags: N-terminal GST; dsDNA, one strand shown
T5 sequence: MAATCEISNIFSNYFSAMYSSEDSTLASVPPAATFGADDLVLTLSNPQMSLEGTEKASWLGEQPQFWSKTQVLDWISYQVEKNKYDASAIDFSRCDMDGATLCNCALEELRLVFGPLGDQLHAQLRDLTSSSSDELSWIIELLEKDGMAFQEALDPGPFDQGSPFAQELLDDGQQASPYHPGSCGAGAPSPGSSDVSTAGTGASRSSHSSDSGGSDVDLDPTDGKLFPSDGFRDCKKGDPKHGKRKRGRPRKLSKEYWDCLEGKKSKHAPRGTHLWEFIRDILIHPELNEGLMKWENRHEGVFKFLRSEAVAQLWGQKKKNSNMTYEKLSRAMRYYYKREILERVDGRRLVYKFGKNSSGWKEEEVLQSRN
Procedure, shortened: as §1

CRX = CRX (Homo sapiens, UniProt O43186 1-299); conditions: protein: recombinant; tags: N-terminal GST; dsDNA, one strand shown
Procedure, shortened: as §1

ETV1 = ETV1 (Homo sapiens, UniProt P50549 1-477); conditions: protein: recombinant; tags: N-terminal GST; dsDNA, one strand shown
Procedure, shortened: as §1

ERF = target: T6, ERF (Homo sapiens, UniProt P50548 1-548); conditions: protein: recombinant; tags: N-terminal GST; dsDNA, one strand shown
T6 sequence: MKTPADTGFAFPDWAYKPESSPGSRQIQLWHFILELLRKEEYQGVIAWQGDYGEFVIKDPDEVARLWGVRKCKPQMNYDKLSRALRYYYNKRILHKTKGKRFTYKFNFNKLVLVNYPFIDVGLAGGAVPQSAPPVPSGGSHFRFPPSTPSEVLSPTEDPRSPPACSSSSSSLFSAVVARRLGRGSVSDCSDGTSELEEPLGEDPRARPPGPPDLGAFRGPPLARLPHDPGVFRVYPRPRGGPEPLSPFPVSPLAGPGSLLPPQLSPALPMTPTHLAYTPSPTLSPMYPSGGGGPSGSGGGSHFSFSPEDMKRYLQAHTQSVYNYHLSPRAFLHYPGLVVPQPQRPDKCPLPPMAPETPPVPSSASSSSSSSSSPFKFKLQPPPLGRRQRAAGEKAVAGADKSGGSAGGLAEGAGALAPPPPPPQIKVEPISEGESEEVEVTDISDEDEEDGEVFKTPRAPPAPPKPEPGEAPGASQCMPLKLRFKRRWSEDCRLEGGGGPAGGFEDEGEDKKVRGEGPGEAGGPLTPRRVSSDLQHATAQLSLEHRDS
Procedure, shortened: as §1

ETV3L = target: T7, ETV3L (Homo sapiens, UniProt Q6ZN32 1-361); conditions: protein: recombinant; tags: N-terminal GST; dsDNA, one strand shown
T7 sequence: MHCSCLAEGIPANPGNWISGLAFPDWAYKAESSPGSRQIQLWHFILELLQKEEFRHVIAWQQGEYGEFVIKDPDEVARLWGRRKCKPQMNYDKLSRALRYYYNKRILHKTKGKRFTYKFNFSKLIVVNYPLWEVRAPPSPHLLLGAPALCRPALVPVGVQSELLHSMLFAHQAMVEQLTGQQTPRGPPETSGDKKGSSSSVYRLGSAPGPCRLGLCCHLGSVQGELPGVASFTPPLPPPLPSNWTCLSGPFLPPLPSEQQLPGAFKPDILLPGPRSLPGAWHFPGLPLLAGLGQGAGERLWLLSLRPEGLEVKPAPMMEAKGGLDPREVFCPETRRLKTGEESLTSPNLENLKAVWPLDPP
Procedure, shortened: as §1

ETS2 = target: T8, ETS2 (Homo sapiens, UniProt P15036 1-469); conditions: protein: recombinant; tags: N-terminal GST; dsDNA, one strand shown
T8 sequence: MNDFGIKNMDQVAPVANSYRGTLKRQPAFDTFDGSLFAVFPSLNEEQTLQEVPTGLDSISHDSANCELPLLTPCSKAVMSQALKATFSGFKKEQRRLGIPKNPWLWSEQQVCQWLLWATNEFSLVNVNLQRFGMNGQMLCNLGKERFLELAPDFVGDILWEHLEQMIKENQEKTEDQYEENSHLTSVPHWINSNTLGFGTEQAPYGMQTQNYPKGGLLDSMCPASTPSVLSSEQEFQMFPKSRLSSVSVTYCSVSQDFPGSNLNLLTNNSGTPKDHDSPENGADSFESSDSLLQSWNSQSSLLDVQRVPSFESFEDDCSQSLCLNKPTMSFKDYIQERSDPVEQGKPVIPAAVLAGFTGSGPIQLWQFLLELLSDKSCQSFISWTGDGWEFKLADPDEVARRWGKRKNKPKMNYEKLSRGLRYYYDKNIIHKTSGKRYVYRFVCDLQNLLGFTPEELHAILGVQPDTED
Procedure, shortened: as §1

SPDEF = target: T9, SPDEF (Homo sapiens, UniProt O95238 1-335); conditions: protein: recombinant; tags: N-terminal GST; dsDNA, one strand shown
T9 sequence: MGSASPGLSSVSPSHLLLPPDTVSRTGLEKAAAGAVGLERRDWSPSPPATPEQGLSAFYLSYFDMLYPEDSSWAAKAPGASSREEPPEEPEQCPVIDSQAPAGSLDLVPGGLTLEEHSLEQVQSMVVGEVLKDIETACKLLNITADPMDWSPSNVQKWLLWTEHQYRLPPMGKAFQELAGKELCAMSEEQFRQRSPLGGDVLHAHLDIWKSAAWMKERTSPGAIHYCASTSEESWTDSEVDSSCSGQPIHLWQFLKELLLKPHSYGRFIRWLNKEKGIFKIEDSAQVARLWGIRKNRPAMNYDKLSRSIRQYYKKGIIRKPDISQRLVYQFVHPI
Procedure, shortened: as §1

ETV7 = target: T10, ETV7 (Homo sapiens, UniProt Q9Y603 1-341); conditions: protein: recombinant; tags: N-terminal GST; dsDNA, one strand shown
T10 sequence: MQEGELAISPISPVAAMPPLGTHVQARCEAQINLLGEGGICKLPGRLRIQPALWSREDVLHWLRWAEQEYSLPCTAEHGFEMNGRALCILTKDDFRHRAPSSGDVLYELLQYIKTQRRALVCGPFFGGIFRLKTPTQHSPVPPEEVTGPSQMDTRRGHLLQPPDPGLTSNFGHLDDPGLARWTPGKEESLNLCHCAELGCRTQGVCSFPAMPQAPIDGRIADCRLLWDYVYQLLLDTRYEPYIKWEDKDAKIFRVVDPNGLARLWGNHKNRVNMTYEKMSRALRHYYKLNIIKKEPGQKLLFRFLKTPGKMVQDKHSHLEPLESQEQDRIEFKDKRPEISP
Procedure, shortened: as §1

ELF5 = target: T11, ELF5 (Homo sapiens, UniProt Q9UKW6-2 1-255); conditions: protein: recombinant; tags: N-terminal GST; dsDNA, one strand shown
T11 sequence: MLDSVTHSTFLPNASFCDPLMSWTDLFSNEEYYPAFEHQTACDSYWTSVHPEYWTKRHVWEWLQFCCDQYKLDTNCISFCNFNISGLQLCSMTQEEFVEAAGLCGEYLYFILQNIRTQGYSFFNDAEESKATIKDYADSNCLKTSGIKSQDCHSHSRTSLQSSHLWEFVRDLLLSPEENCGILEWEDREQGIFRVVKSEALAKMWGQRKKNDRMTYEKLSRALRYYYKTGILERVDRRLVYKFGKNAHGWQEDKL
Procedure, shortened: as §1

ETV3 = target: T12, ETV3 (Homo sapiens, UniProt P41162-2 1-143); conditions: protein: recombinant; tags: N-terminal GST; dsDNA, one strand shown
T12 sequence: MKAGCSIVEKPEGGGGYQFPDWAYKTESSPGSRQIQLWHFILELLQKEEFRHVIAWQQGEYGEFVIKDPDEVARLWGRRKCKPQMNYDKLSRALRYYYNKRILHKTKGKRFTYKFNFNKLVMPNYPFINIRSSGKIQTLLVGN
Procedure, shortened: as §1

ETV6 = ETV6 (Homo sapiens, UniProt P41212 1-452); conditions: protein: recombinant; tags: N-terminal GST; dsDNA, one strand shown
Procedure, shortened: as §1

ELF4, sequence (Q99607 whole entry): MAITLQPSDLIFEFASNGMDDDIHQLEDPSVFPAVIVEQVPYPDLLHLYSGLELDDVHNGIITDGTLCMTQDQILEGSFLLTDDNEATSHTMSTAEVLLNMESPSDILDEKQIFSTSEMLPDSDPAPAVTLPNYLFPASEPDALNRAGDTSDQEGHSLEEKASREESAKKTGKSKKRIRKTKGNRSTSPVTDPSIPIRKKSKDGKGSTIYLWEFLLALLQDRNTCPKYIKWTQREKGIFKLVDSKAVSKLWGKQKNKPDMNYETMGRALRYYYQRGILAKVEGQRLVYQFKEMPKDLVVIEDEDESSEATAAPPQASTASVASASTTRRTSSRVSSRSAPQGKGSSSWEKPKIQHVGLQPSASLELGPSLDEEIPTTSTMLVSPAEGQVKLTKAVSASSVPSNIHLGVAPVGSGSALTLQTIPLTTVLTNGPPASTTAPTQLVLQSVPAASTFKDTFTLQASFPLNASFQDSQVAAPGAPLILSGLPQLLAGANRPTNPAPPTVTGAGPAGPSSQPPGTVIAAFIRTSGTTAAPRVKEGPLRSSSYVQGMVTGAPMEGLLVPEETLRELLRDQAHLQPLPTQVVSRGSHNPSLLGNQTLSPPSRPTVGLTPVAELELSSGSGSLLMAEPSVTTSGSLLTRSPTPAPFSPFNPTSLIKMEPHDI
ETV1, sequence (P50549 whole entry): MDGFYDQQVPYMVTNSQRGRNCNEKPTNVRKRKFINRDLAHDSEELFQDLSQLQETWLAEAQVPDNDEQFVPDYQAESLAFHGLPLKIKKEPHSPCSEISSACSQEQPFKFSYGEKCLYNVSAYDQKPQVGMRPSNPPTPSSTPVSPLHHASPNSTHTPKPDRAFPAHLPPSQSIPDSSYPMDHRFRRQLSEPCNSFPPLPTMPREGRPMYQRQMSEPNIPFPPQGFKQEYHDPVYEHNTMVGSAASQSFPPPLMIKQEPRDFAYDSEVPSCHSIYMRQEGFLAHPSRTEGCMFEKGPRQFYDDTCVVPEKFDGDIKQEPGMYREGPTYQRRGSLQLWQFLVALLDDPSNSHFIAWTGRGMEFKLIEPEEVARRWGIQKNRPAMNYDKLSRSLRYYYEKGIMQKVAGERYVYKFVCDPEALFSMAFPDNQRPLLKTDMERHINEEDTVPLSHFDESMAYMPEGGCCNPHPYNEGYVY
CRX, sequence (O43186 whole entry): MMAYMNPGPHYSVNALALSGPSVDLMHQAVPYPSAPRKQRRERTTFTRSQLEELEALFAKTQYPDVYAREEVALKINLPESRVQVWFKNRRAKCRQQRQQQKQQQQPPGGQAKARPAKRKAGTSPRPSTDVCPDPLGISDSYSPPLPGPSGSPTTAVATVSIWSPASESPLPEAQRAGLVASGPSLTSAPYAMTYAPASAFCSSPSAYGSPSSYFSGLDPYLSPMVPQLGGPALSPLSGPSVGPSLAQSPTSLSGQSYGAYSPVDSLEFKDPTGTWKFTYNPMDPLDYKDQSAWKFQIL
HSF1, sequence (Q00613 whole entry): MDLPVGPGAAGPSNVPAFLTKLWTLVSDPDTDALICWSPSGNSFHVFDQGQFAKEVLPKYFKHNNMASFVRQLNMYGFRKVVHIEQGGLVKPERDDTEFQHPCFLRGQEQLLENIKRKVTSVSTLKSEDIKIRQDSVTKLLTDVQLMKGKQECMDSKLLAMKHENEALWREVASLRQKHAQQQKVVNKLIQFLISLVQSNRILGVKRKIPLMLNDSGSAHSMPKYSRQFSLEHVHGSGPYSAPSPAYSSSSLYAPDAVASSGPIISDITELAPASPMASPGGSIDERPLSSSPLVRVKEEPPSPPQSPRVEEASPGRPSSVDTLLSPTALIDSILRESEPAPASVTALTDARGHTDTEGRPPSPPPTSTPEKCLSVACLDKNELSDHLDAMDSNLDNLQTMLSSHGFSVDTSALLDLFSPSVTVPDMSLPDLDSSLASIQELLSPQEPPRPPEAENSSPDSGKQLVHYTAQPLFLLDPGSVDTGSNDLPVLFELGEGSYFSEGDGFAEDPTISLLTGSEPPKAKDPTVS
ETV5, sequence (P41161 whole entry): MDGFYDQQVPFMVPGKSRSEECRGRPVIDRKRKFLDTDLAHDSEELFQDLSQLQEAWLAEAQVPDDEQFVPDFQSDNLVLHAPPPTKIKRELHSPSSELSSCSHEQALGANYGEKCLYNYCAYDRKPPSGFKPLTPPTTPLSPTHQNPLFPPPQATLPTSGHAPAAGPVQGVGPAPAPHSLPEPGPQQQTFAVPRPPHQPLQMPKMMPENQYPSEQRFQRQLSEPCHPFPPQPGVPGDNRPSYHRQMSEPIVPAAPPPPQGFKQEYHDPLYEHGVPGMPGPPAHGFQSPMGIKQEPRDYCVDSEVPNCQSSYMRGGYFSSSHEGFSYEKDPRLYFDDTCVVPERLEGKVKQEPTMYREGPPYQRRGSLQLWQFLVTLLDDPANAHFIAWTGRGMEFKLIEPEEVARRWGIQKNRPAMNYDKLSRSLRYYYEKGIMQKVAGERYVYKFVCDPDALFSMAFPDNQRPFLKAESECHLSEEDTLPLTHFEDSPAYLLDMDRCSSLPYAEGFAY
ETV6, sequence (P41212 whole entry): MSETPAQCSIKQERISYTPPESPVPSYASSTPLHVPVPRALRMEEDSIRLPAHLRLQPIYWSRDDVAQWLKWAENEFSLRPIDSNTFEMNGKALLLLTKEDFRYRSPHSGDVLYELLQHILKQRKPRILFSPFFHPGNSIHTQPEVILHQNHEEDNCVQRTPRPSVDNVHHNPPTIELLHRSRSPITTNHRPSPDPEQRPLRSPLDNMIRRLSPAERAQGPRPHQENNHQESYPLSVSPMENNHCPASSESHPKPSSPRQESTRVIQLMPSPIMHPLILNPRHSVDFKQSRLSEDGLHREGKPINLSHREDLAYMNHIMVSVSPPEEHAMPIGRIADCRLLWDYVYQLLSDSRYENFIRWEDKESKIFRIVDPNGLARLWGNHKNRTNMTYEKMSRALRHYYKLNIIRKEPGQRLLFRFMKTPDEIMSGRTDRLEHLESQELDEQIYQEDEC

GTAATT
binding signal (FEV): 1.16 fold enrichment (6-mer frequency, TF over GST control) | binding signal (ETV5): 1.23 fold enrichment (6-mer frequency, TF over GST control) | binding signal (HSF1): 1.36 fold enrichment (6-mer frequency, TF over GST control) | binding signal (SPIC): 1.21 fold enrichment (6-mer frequency, TF over GST control) | binding signal (ELF4): 1.22 fold enrichment (6-mer frequency, TF over GST control) | binding signal (ELK4): 1.11 fold enrichment (6-mer frequency, TF over GST control) | binding signal (ETV2): 1.31 fold enrichment (6-mer frequency, TF over GST control) | binding signal (ELF3): 1.19 fold enrichment (6-mer frequency, TF over GST control) | binding signal (CRX): 1.59 fold enrichment (6-mer frequency, TF over GST control) | binding signal (ETV1): 1.3 fold enrichment (6-mer frequency, TF over GST control) | binding signal (ERF): 1.12 fold enrichment (6-mer frequency, TF over GST control) | binding signal (ETV3L): 1.21 fold enrichment (6-mer frequency, TF over GST control) | binding signal (ETS2): 1.28 fold enrichment (6-mer frequency, TF over GST control) | binding signal (SPDEF): 1.19 fold enrichment (6-mer frequency, TF over GST control) | binding signal (ETV7): 1.3 fold enrichment (6-mer frequency, TF over GST control) | binding signal (ELF5): 1.28 fold enrichment (6-mer frequency, TF over GST control) | binding signal (ETV3): 1.18 fold enrichment (6-mer frequency, TF over GST control) | binding signal (ETV6): 1.3 fold enrichment (6-mer frequency, TF over GST control)
